Hits are enriched below; roughly 1.2% of the tested compounds scored in any of these assays.
bovine MsrA act = activates bovine MsrA enzyme; AID 602163; activation, % at 10.6 µM; 360,000 compounds, 0.3% hits; purified bovine MsrA, absorbance read-out; in the data active = activation above about 7.5%;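 note: 0% = vehicle and 100% = reference activator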
GC-B act = GC-B (human) receptor activation. P20594. HEK293-GC-B cells, CNP EC30, cGMP TR-FRET; 0% at EC30 CNP, 100% saturating CNP. activation, % at 10 µM. 370,000 compounds, 0.11% hits. AID 1920062;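 active = activation at 10 µM reaching about 35% in either raw or pattern-adjusted values, limit read from the data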
MsrA inh = bovine MsrA inhibition; purified bovine MsrA, absorbance read-out; inhibition, % at 15.5 µM; 360,000 compounds, 0.75% hits; AID 651718;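 note: 0% = vehicle wells with enzyme and 100% = reference inhibitor wells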
GC-A act = GC-A (human) enzyme activation. HEK293 GC-A cells, cGMP TR-FRET, EC30 ANP; 0% at EC30 ANP, 100% saturating ANP. activation, % at 10 µM. 370,000 compounds, 0.14% hits; in the data active = activation above about 40%
MsrA inh confirm = bovine MsrA inhibition, confirmed; shares compounds with MsrA inh; purified bovine MsrA, absorbance read-out; inhibition, % at 15.5 µM; 2,300 compounds, 41% hits; AID 651822;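 note: coupled to thioredoxin reductase with NADPH and selenocystamine and DMSO as substrate; 0% = vehicle only and 100% = full effect of reference inhibitor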
Numbers without * were called inactive; . = no result given. Cut-off read from the data, not from the text of the source, unless noted: active = inhibition above about 4.5%; inactive = the rest.

SMILES | bovine MsrA act | GC-B act | MsrA inh | GC-A act | MsrA inh confirm
COC(=O)[C@@]12CCCCC3=C1N(CCC3)C(=O)[C@H]2CC(=O)NCCC(C)C | . | 6 | . | 1 | .
COc1cc(/C=N/NC(=O)c2ccc(NS(=O)(=O)c3cccs3)cc2)cc(OC)c1O | -5 | 0 | 6.5* | 5 | 6.4*
CNC(=O)N(O)C1N(C)C(=O)N(CC(=O)OC)C1(C)C (configuration not stated) | -14 | . | -1 | . | .
COc1ccc2c(c1OC)C(=O)OC2CC(=O)c1ccc(N(C)C)cc1 (configuration not stated) | -3 | -1 | 4.7* | 1 | 4.6*
O=C(C(=O)N1CCC(CNS(=O)(=O)c2cccc(C(F)(F)F)c2)CC1)c1cc2ccccc2o1 | . | 5 | 1 | 0 | .
Nc1ccccc1Nc1ccc([N+](=O)[O-])cc1[N+](=O)[O-] | -4 | 2 | 17* | -1 | 9.4*
CCN(CC)C(=O)c1ccc2nc3ccccc3nc2c1 | -4 | 2 | 5.6* | 3 | 2
O=c1/c(=C/c2ccccn2)sc2n1CN(c1ccccc1)CN=2 | -5 | -1 | 4.8* | -4 | 4
COCCCNc1nc2nonc2nc1N1CCN2CCCC2C1 (configuration not stated) | -6 | 4 | 4.8* | 5 | 3
CN(C)[C@H]1CCN(c2cccc3c2S(=O)(=O)N2CC[C@@H](C2)O3)C1 | . | 2 | . | -3 | .
COc1cccc(CNC(=O)CN2CCCc3ccccc32)c1 | . | -4 | . | 1 | .
CN(C)c1ccc(C(=O)Nc2ccc(S(=O)(=O)NC3=NCCCCC3)cc2)cc1 | -6 | -1 | 5.1* | -2 | 2
COc1ccc(C=CC(=O)c2ccc([N+](=O)[O-])cc2)cc1 | 1 | -6 | -1 | 0 | .
N#C/C(=C\C=C\c1ccccc1)C(=O)NCc1ccco1 | -6 | -4 | 4 | -2 | .
O=C(CSc1nnc(-c2cccnc2)n1-c1ccccc1)Nc1ccc2c(c1)OCCO2 | . | 0 | . | -3 | .
COc1cc(/C=N/NC(=O)c2cc[n+]([O-])cc2)ccc1O | -1 | -2 | 7.5* | 1 | 5.2*
O=S1(=O)N=C(N2CCCc3ccccc32)c2ccccc21 | -2 | 2 | 10* | -1 | 3
CC(=O)c1ccc(N2CCN(C(=O)c3ccc4c(c3)OCO4)CC2)cc1 | -8 | 0 | 4.8* | 2 | 4
CSc1nc2nccc(-c3ccc(Cl)cc3)n2n1 | -7 | 6 | -1 | 11 | .
O=C(O)CCNC(=O)/C(=C/C=C/c1ccccc1)NC(=O)c1ccccc1 | -5 | 0 | 5.5* | 3 | 3
Cc1cc(/C=C(/C#N)C(=O)O)c(C)n1-c1cccc2ccccc12 | -3 | 2 | 5.7* | 0 | 4.9*
CCOC(=O)c1cc2c(=Cc3ccc(N(C)C)cc3)c3ccccc3n2[n+]1C | -5 | -19 | 5.0* | -16 | 0
Cc1cc(O)c(C(C)C)cc1N=Cc1ccc(N(C)C)cc1 | -5 | -15 | 4.9* | -7 | 4
CSc1nc2[nH]c3c(c2c2nnnn12)CCCC3 | -11 | 3 | 12* | 14 | 10*
Cc1nc2ccc(C(=O)N3CCN(C(=O)OCc4ccccc4)CC3)cc2n1C1CCCC1 | . | -7 | . | -4 | .
SMILES | bovine MsrA act | GC-B act | MsrA inh | GC-A act | MsrA inh confirm
COC(=O)[C@@H](C)NC(=O)c1ccc2oc(CCc3ccccc3)nc2c1 | -3 | 4 | 0 | 1 | .
Clc1cccc(Cl)c1/C=N/Nc1c(Cl)cncc1Cl | -13 | -5 | 0 | -2 | .
Nc1cccc(S(=O)(=O)N2CCCN(S(=O)(=O)c3ccc4c(c3)OCCO4)CC2)c1 | . | 2 | . | 0 | .
COc1cc(/C=N/NC(=O)C(N)=O)cc(OC)c1O | -9 | 0 | 4.8* | -2 | 4
CC(Oc1ccc2cc(-c3ccccc3)c(=O)oc2c1)C(=O)NCC1CCC(C(=O)O)CC1 (configuration not stated) | -10 | 1 | 6.3* | 0 | 4
Cc1ccc(NC(=O)C2CCN(c3nnc(-n4cccc4)s3)CC2)c(C)c1 | . | -1 | . | -3 | .
CC(Sc1ncnc2sc(-c3ccccc3)cc12)C(=O)N1CCNC1=O (configuration not stated) | -4 | -7 | 0 | 6 | .
C/C(=N\NC(=O)c1ccc(NS(=O)(=O)c2cccs2)cc1)c1ccc(O)cc1O | -3 | -1 | 5.5* | -8 | 4.7*
C[C@@H](NC(=O)c1ccc(C#Cc2cccc(F)c2)cn1)C(C)(C)O | . | 2 | . | 14 | .
CC(=O)Nc1ccc(C=NNc2ccc(S(=O)(=O)Nc3ccccc3C(=O)O)cc2[N+](=O)[O-])cc1 | -7 | 3 | 6.0* | -4 | 4.9*
